According to PubChem BioAssay:
Unmarked numbers belong to inactive results.

test: ATP-based viability of Huh7 replicon cells – cell-based, CellTiter-Glo luminescence, basal, 48 h, cytotoxicity control for HCV replication inhibitor project, primary screen (AID 1143); conditions: higher = more signal, called active from +8 up or from −8 down;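 also: Huh7 hepatoma cells carrying a hepatitis C replication reporter with no stimulus; test concentration not given here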

Compound | z-score
C=CCOC(=O)[C@@H]1[C@H]2C(=O)O[C@H](c3ccccc3)[C@H](c3ccccc3)N2[C@H](c2ccc(OCCOC(=O)[C@H]3C[C@H]4C(=O)N5CCC[C@H]5C(=O)N4[C@H]3c3ccc(O)cc3)cc2)[C@@]12C(=O)Nc1ccccc12 | -3.23
C[C@@H]1CC[C@H]2C(=O)N3[C@@H](CC[C@@H](C)[C@@H]3c3cccc(N4CCOCC4)c3)C(=O)N2[C@H]1c1cccc(N2CCOCC2)c1 | -0.334
COc1ccc(-c2ccccc2[C@@H]2N[C@H](C(=O)O)CC[C@H]2C)cc1 | -1.45
CN1CCC(CCCO)=CC1C1CC1 (stereo unspecified) | -3.2
C=CCC(OC(C)=O)[C@@H]1[C@@H](N(Cc2cc3ccccc3o2)C(=O)c2ccc(C)cc2)c2cc(OCCCO)ccc2N1C(=O)c1ccc2ccccc2n1 (stereo partly specified) | -0.17
C[C@H]1COC(=O)[C@H](Cc2ccccc2)NC(=O)[C@@H](C)COC(=O)[C@H](Cc2ccccc2)NC1=O | -2.12
CCN1C(C)=C(C(=O)OC)[C@@H](c2ccccc2)N2C(=O)[C@@]3(C(=O)OC)O[C@@]12[C@@H]1C(=O)N(c2ccccc2)C(=O)[C@@H]13 | -1.77
CCCC/C=C/[C@H]([C@@H](O)Cc1ccccc1)N(CC#Cc1ccccc1)Cc1ccccc1Br | -0.677
Cc1ccc(S[C@]2(C(=O)NCCCN(C)C)CC(=O)N(C3CCCCC3)[C@@H]2c2ccc(CO)cc2I)cc1 | -6.58
CO[C@@H]1COC(=O)[C@H](C)NC(=O)CC=C[C@@H](C)[C@H](NS(=O)(=O)c2ccc(C)cc2)COC(=O)CC=C[C@@H]1C | 0.189
C=CCNC(=O)[C@H]1[C@@H]2C(=O)O[C@@H](c3ccccc3)[C@@H](c3ccccc3)N2[C@@H](c2ccccc2OCCO)[C@]12C(=O)N(C(=O)OCCOC)c1ccc(C#CCC(C(=O)OC)C(=O)OC)cc12 | -3.84
CC(=O)NCCCC[C@@H]1NC(=O)[C@@H]2C[C@H](C(=O)NCCCCCCN(C)C)[C@H](c3ccc(O)cc3)N2C1=O | -0.849
O=C(NCC(O)CO)[C@]1(Cc2ccccc2)N=C(c2ccc(OCCCO)cc2)O[C@@H]1c1ccccc1 (stereo partly specified) | -3.91
C[C@H]1NC(=O)[C@@H](C)NC(=O)[C@@]23C(=O)N[C@@H](Cc4ccccc4)C2[C@H](C)[C@@]2(C)O[C@H]2C3/C=C/C/C=C\CNC1=O (stereo partly specified) | -0.333
CC(C)N1CC=CC23O[C@@H]4/C=C\CCCOC(=O)C4[C@H]2C(=O)N(CCO)[C@@H]3C1=O (stereo partly specified) | -1.04
C=CC[C@]1(C(=O)O)N=C(c2ccc(OCCCO)cc2)O[C@H]1c1ccccc1 | -0.551
CC(C)CNC(=O)[C@@]1(C)c2ccccc2C(=O)N(Cc2ccc(OC(F)(F)F)cc2)[C@H]1c1ccc(CO)cc1 | -1.65
CO[C@H]1COC(=O)[C@H](Cc2ccccc2)NC(=O)CC=C[C@@H](C)[C@H](OC)COC(=O)CC=C[C@@H]1C | -1.21

Compound | z-score
C=C(COC)/C(=C/C[C@@H](OC(=O)c1ccncc1)c1ccc(OCCO)cc1)c1cc(C(=O)OC)ccc1OC | -2.43
CSCC[C@@H]1NC(=O)CC=C[C@@H](C)COC(=O)[C@H](CCSC)NC(=O)CC=C[C@@H](C)COC1=O | -3.38
O=C1OCC=C[C@H]2OC34C=CCN(Cc5ccccc5)C(=O)[C@H]3N(CCCCCO)C(=O)[C@@H]4[C@@H]12 (stereo partly specified) | -2.93
Cc1ccc(S[C@]2(C(=O)NCCN3CCOCC3)CC(=O)N(C3Cc4ccccc4C3)[C@@H]2c2ccc(CO)cc2I)cc1 | -2.98
COC(=O)C[C@H]1O[C@]2(C(=O)N(C)c3ccccc32)[C@@H](C)[C@@H]1[Si](C)(C)c1ccc(OC)cc1 | -4.23
CC/C=C/C(=O)N(C[C@@H]1CCCO1)[C@@H]1CC(C(=O)NCCO)=C[C@H](Oc2c(I)cc(CO)cc2OC)[C@H]1O | -1.97
C=C[C@H](OC)[C@@H](OC(=O)Nc1ccc(SC)cc1)c1ccc(OC)c(O)c1 | -0.0203
CN1C2C=C(c3ccc(CO)cc3)C(C3C(=O)N(C(N)=O)C(=O)C32)C1c1cccs1 (stereo unspecified) | -0.975
C=CCN(C(=O)C1N(c2ccc(CCO)cc2)C(=O)C2C(C(=O)O)C3C=CC21O3)C(C)(C)C (stereo unspecified) | -1.93
C=CCC1=C[C@H]2[C@H]([C@@H]3C=C[C@]2(CC=C)C(=O)[C@]32CO2)[C@@]2(CO2)C1=O | -3.26
Cc1ccc(S[C@]2(C(=O)O)CC(=O)N(Cc3ccccc3)[C@@H]2c2ccc(CO)cc2)cc1 | -1.22
CCCNC(=O)[C@@H]1c2ccccc2C(=O)N(Cc2cc(F)cc(C(F)(F)F)c2)[C@H]1c1ccc(CO)cc1 | -2.08
O=C1c2ccccc2[C@](Cc2ccccc2I)(C(=O)O)[C@H](c2ccc(CO)cc2)N1C1CCCCC1 | -4.42
[N-]=[N+]=NCc1ccccc1C[C@]1(C(N)=O)N=C(c2ccc(OCCCO)cc2)O[C@H]1c1ccccc1CN=[N+]=[N-] | -5.2
CO[C@H]1COC(=O)[C@H](C)NC(=O)CC=C[C@@H](C)[C@H](NS(=O)(=O)c2ccc(C)cc2)COC(=O)[C@@H](OCc2ccccc2)C=C[C@@H]1C | 0.0974
COC(=O)c1c(CC[C@@H](CO)NC(=O)N[C@H](Cn2cc(-c3cncn3C)nn2)C(C)C)oc(C(C)=O)c1C(=O)OC | -3.48
C=C(COC)/C(=C/C[C@@H](OC(C)=O)c1cccc(OCCO)c1)c1cc(C(=O)OC)ccc1OC | -1.42
CC(C)[Si]1(C(C)C)O[C@@H](c2ccccc2)c2cc(C3CC3)nc(-c3ccc(Oc4ccccc4)cc3)c21 | -0.313
